Positions count from the first letter of the chain named.
How the values were obtained:
Assay in all cases: protein-binding microarray (PBM); PBM: ~300 nM protein, 6 mM HEPES pH 7.8, 80 mM KCl, 0.5 mM EDTA, 0.5 mM EGTA, 6% glycerol, 35 ng/ul poly-dIdC, 1% milk, 1 h, room temperature; Ap Aiptasia and Nv Nematostella (sea anemones) / Co Capsaspora / Aq Amphimedon (sponge) / Dm Drosophila / Hu human; RHD is the Rel homology domain; high values mean tight binding
Settings in all cases: dsDNA, one strand shown
GST-Ap-NF-kB RHD = target: T1, GST-Ap-NF-kB RHD (Exaiptasia pallida (Aiptasia), UniProt A0A913YAJ5 2-422)
T1 sequence: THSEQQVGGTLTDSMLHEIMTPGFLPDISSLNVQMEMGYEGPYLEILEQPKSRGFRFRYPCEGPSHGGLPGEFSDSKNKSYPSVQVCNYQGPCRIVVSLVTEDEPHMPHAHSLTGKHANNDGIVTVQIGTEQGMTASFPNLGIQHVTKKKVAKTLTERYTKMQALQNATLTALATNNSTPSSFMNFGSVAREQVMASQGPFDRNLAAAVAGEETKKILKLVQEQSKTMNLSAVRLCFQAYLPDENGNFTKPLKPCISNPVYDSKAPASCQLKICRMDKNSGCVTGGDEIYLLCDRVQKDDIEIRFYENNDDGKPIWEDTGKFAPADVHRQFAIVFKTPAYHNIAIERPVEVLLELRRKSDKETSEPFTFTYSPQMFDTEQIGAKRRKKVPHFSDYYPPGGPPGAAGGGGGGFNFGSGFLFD

GST-Co-NF-kB = target: T2, GST-Co-NF-kB (Capsaspora owczarzaki, UniProt F1ARL5 200-546)
T2 sequence: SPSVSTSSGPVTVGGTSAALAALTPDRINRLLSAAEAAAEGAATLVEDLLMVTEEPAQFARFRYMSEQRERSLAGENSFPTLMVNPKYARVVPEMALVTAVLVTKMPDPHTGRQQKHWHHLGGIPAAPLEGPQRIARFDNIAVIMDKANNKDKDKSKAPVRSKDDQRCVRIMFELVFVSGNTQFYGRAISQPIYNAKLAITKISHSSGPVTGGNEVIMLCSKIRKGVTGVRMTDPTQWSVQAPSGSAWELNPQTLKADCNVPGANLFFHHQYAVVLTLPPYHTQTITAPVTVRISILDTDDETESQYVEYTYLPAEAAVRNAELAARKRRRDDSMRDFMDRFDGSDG

GST-Dm-Relish = target: T3, GST-Dm-Relish (Drosophila melanogaster, UniProt Q94527 99-473)
T3 sequence: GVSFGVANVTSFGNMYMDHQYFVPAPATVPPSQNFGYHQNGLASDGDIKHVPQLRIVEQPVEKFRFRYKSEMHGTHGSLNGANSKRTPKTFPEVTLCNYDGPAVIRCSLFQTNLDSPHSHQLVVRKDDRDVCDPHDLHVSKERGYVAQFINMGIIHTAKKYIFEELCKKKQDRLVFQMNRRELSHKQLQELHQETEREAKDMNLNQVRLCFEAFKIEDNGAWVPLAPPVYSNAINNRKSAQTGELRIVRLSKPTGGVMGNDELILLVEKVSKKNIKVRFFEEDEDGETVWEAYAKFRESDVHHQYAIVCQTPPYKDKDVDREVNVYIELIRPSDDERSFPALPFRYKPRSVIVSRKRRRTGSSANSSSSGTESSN

GST-Aq-NF-kB = target: T4, GST-Aq-NF-kB (Amphimedon queenslandica, UniProt A9Y5G7 2-389)
T4 sequence: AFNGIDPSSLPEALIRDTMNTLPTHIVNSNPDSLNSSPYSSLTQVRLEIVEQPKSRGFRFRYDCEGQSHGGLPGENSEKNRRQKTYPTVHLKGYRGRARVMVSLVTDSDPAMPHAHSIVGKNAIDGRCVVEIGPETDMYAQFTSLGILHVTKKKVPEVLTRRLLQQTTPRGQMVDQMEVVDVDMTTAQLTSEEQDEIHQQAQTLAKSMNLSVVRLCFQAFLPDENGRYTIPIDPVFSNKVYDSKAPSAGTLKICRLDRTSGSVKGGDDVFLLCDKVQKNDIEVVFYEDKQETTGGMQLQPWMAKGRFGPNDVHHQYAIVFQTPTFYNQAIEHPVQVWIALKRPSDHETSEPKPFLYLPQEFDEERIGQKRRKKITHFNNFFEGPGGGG

[1] = target: T5, GST-Nv-NF-kB (Ser allele) (Nematostella vectensis, UniProt A7UNT2 2-411)
T5 sequence: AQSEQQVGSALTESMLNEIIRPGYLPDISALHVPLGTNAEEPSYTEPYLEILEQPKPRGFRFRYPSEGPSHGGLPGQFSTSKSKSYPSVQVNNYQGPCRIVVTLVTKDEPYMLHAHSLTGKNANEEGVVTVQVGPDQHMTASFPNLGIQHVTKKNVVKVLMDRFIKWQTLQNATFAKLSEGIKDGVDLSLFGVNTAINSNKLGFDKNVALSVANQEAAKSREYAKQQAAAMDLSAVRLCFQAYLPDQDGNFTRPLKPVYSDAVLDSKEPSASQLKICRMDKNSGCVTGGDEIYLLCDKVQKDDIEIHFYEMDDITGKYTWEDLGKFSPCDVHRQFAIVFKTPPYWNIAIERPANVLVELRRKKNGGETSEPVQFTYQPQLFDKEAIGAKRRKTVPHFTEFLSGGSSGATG

[2] = target: T6, GST-Nv-NF-kB (Cys allele) (Nematostella vectensis, UniProt E5G601 2-411)
T6 sequence: T5 sequence with R21Q, S66C, N207S, Q215E, A217V, K225E, E268A, E399D

Sequence	binding signal (GST-Ap-NF-kB RHD) [z-score]	binding signal (GST-Co-NF-kB) [z-score]	binding signal (GST-Dm-Relish) [z-score]	binding signal (GST-Aq-NF-kB) [z-score]	binding signal [1] [z-score]	binding signal [2] [z-score]
CCGATTAACATCAGGGGGGGAGATGATGTTAATCGGGTCTTGATTCGCTTGACGCTGCTG	5.6	8.63	3.66	4.59		
CCGATTAACATCACCCCAACCCCTGATGTTAATCGGGTCTTGATTCGCTTGACGCTGCTG	2.55	3.44	2.69	2.27		
CCGATTAACATCACTCCCCCCCCTGATGTTAATCGGGTCTTGATTCGCTTGACGCTGCTG	5.73	6.72	4.43	4.65		
CCGATTAACATCAACCCCCCCCGTGATGTTAATCGGGTCTTGATTCGCTTGACGCTGCTG	5.8	6.25	6.51	4.08	2.64	
CCGATTAACATCAAGGGGGGGAATGATGTTAATCGGGTCTTGATTCGCTTGACGCTGCTG	6.62	8.37	4.96	5.81		
CCGATTAACATCACCCTTGGGAATGATGTTAATCGGGTCTTGATTCGCTTGACGCTGCTG	1.03	2.46		2.01		
CCGATTAACATCAATTCCCCCCCTGATGTTAATCGGGTCTTGATTCGCTTGACGCTGCTG	8.18	8.87	6.09	6.45	7.32	
CCGATTAACATCACGGGGGGGGATGATGTTAATCGGGTCTTGATTCGCTTGACGCTGCTG	6.27	7.62	5.35	5.29	5.38	
CCGATTAACATCAAGGGGGGGATTGATGTTAATCGGGTCTTGATTCGCTTGACGCTGCTG	7.19	4.35	5.64	5.59		
CCGATTAACATCAGGCAATCCCATGATGTTAATCGGGTCTTGATTCGCTTGACGCTGCTG	1		2.82	1.38		
CCGATTAACATCAGGGATTAACATGATGTTAATCGGGTCTTGATTCGCTTGACGCTGCTG	1.77		4.89	1.83		
CCGATTAACATCAGGAAACACCATGATGTTAATCGGGTCTTGATTCGCTTGACGCTGCTG	1		1.77	1.49		
CCGATTAACATCACGGGGTGGCCTGATGTTAATCGGGTCTTGATTCGCTTGACGCTGCTG	1.24	1.78	1.37	1.55		
CCGATTAACATCAGGAGATCCCATGATGTTAATCGGGTCTTGATTCGCTTGACGCTGCTG	1.24		4.37	2.7		
CCGATTAACATCAAGGAAAGCCCTGATGTTAATCGGGTCTTGATTCGCTTGACGCTGCTG	1.19		3.3	3.45		
CCGATTAACATCAGGGGTGCCCATGATGTTAATCGGGTCTTGATTCGCTTGACGCTGCTG	1.69		3.52	1.5		
CCGATTAACATCACGGACACCCCTGATGTTAATCGGGTCTTGATTCGCTTGACGCTGCTG	1.65	1.34	1.95	2.16		

Sequence	binding signal (GST-Ap-NF-kB RHD) [z-score]	binding signal (GST-Co-NF-kB) [z-score]	binding signal (GST-Dm-Relish) [z-score]	binding signal (GST-Aq-NF-kB) [z-score]	binding signal [1] [z-score]	binding signal [2] [z-score]
CCGATTAACATCAGGGTCTTATATGATGTTAATCGGGTCTTGATTCGCTTGACGCTGCTG				2.15		1.26
CCGATTAACATCAGGATATCCCATGATGTTAATCGGGTCTTGATTCGCTTGACGCTGCTG	2.32	1.41	3	2.24		
CCGATTAACATCAGTAGTGGGGCTGATGTTAATCGGGTCTTGATTCGCTTGACGCTGCTG				1.72		1.01
CCGATTAACATCACGGGATGTCCTGATGTTAATCGGGTCTTGATTCGCTTGACGCTGCTG	1.47		3.42	3.06		
CCGATTAACATCAATCCCCCCCCTGATGTTAATCGGGTCTTGATTCGCTTGACGCTGCTG	7.49	7.2	6.09	5.2		
CCGATTAACATCAAGGAATGCCCTGATGTTAATCGGGTCTTGATTCGCTTGACGCTGCTG	1.68		1.35	2.68		
CCGATTAACATCAGGTAACCCCATGATGTTAATCGGGTCTTGATTCGCTTGACGCTGCTG	3.05	2.06	6.29	2.29		
CCGATTAACATCAGTGTCCCGTTTGATGTTAATCGGGTCTTGATTCGCTTGACGCTGCTG				1.32		2.18
CCGATTAACATCAGGGCATCCCATGATGTTAATCGGGTCTTGATTCGCTTGACGCTGCTG	1.37		5.99	2.34		
CCGATTAACATCACGGAATGCCCTGATGTTAATCGGGTCTTGATTCGCTTGACGCTGCTG	1.03		1.71	2.6		
CCGATTAACATCACCGGAATTTCTGATGTTAATCGGGTCTTGATTCGCTTGACGCTGCTG	1.27		1.58	2.45		
CCGATTAACATCAGGAGGTTCCCTGATGTTAATCGGGTCTTGATTCGCTTGACGCTGCTG	2.28		2.47	3.68		
CCGATTAACATCACGGAGATCCCTGATGTTAATCGGGTCTTGATTCGCTTGACGCTGCTG	1.39		4.73	3.81		
CCGATTAACATCACCTCCCCCCCTGATGTTAATCGGGTCTTGATTCGCTTGACGCTGCTG	4.48	3.77	4.13	3.93		
CCGATTAACATCAGGGCATTCCATGATGTTAATCGGGTCTTGATTCGCTTGACGCTGCTG	1.14		1.84	2.1		
CCGATTAACATCAAGGAAATACCTGATGTTAATCGGGTCTTGATTCGCTTGACGCTGCTG	1.2		3.3	3.81		
CCGATTAACATCAGGAATTCCTATGATGTTAATCGGGTCTTGATTCGCTTGACGCTGCTG	1.1		3.7	2.07		

From publication PMC5700166
